Several values for one entry are separate records, joined by “and”; a condition that tells them apart may be missing. Identical values can stand only once. Inconclusive results are not listed. Activity calls are given as the source filed them. Unless noted, calls come from the whole dose curve; as a rule, active = well fitted curve in the direction sought with a large enough effect; inconclusive = small, poorly fitted or top-dose-only effect, or another doubt; inactive = no such curve, though single readings can be large; an effect the other way counts as inactive or inconclusive.
Assays:
[1] = Cell Viability - Jurkat (AID 426;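 active = dose-dependent loss of cell ATP signal giving a full or clear fitted curve, ranked by lower potency value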; note: potency is the fitted concentration of half-maximal effect); settings: qHTS
Procedure, shortened: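 Jurkat (clone E6-1, human T-cell leukemia) cells, 5000/well in complete medium, were exposed to compound for 40 hr at 37 °C. Viability was read as intracellular ATP by CellTiter-Glo luminescence; AC50 came from Hill fits of concentration-response data.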

[2] = Cell Viability - Hek293 (AID 427;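 active = compounds whose dose-response curve shows a full or clear partial loss of cell viability, called from curve shape rather than a numeric limit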;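 note: potency is the fitted concentration of half-maximal effect; cells exposed to compound for 40 hours at 37 °C before reading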); settings: qHTS
Procedure, shortened: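 Luminescent ATP read-out (CellTiter-Glo, 20 min RT) after 40 hr compound exposure at 37 °C in complete medium. Signal normalized to DMSO (basal) and 100 uM tamoxifen (100% inhibition); concentration-response fitted with the standard Hill equation to give AC50.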

[3] = Cell Viability - HepG2 (AID 433; calls by dose curve;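 note: potency is the fitted concentration of half-maximal effect; potency for ATP loss meaning cytotoxicity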); settings: qHTS
Procedure, shortened: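 Read-out is luciferase-based quantitation of cellular ATP as a measure of viable HepG2 cells after 40 h treatment at 37 °C. Signal decrease is scaled between DMSO-only and 100 uM tamoxifen controls, with AC50 fitted by the Hill equation.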

[4] = Cell Viability - MRC5 (AID 434; calls by dose curve;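 note: potency is the fitted concentration of half-maximal effect; potency reflects cytotoxicity seen as loss of intracellular ATP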); settings: MRC5 lung fibroblast viability, qHTS
Procedure, shortened: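 MRC5 normal human lung fibroblasts, 1500 cells/well, exposed to compound for 40 hr at 37 C. Cellular ATP was read by CellTiter-Glo luminescence; data normalized to DMSO and 100 uM tamoxifen, with AC50 from Hill fits.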

[5] = Cell Viability - N2a (AID 540); settings: N2a mouse neuroblastoma cell viability; at 92.2 µM (top of the series);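 note: plate controls were DMSO alone for no effect and tamoxifen control for full effect; nearly all actives have a fitted effect of over 45% in size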
Procedure, shortened: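 Mouse neuroblastoma N2a cells (1500/well) were preincubated 5 hr at 37 °C, then exposed to compounds for 40 hr at 37 °C in complete medium. Viability was read as intracellular ATP by CellTiter-Glo luminescence; AC50 from Hill fits.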

[6] = Cell Viability - NIH 3T3 (AID 541); settings: NIH 3T3 cell viability, qHTS; activity change, negative = cytotoxicity: at 92.2 µM (top of the series);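 note: plate controls were DMSO alone for no effect and tamoxifen positive control for full effect; nearly all actives have a fitted effect of over 25% in size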
Procedure, shortened: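 NIH 3T3 mouse embryo fibroblasts (1000 cells/well) were plated in complete medium and treated with compound for 40 hr at 37 °C. Viability was read as intracellular ATP by CellTiter-Glo luminescence; AC50 values came from Hill-equation fits of concentration-response data.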

[7] = Cell Viability - HUV-EC-C (AID 542); note: % is set by controls: 0 for no effect and ±100 for the full control effect; nearly all actives have a fitted effect of over 35% in size
Procedure, shortened: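 HUV-EC-C normal human vascular endothelial cells, 1000 cells/well, pre-incubated 5 hr at 37 °C, then exposed to compounds for 40 hr at 37 °C in complete medium. Viability measured as intracellular ATP by CellTiter-Glo luminescence; AC50 from Hill fits.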

[8] = Cell Viability - H-4-II-E (AID 543); note: % is set by controls: 0 for no effect and ±100 for the full control effect; nearly all actives have a fitted effect of over 35% in size
Procedure, shortened: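 Rat hepatoma H-4-II-E cells (1500/well) were plated, incubated 5 hr at 37 °C, then exposed to compounds for 40 hr at 37 °C. Cellular ATP was read by CellTiter-Glo luminescence; AC50 came from Hill-equation fits of concentration-response data.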

[9] = Cell Viability - SH-SY5Y (AID 544); settings: SH-SY5Y neuroblastoma cell viability; viability change, negative = cytotoxic: at 92.2 µM (top of the series); note: nearly all actives have a fitted effect of over 55% in size
Procedure, shortened: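 Human neuroblastoma SH-SY5Y cells (1500/well) in complete medium were exposed to compounds for 40 hr at 37 °C; intracellular ATP was then quantified by CellTiter-Glo luminescence after 20 min at room temperature. AC50 came from Hill-equation concentration-response fits.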

[10] = Cell Viability - Renal Proximal Tubule (AID 545); settings: renal proximal tubule cells viability; at 91.7 µM (top of the series), primary cells of rat origin unless noted; note: nearly all actives have a fitted effect of over 40% in size
Procedure, shortened: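 Luminescent ATP signal (CellTiter-Glo) served as the viability read-out after 40 hr compound exposure of freshly isolated rat proximal tubule cells at 37 °C. Concentration-dependent ATP loss was fitted with the Hill equation to give AC50.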

[11] = Cell Viability - Mesenchymal (AID 546);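 note: cells exposed to compound for 40 hours before reading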
Procedure, shortened: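 Human kidney mesenchymal cells from normal renal glomeruli, 1000 cells/well, rested 5 hr at 37 °C, then treated 40 hr at 37 °C in complete medium. Cellular ATP read by CellTiter-Glo luminescence; AC50 from Hill-equation fits.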

[12] = Cellular Toxicity (caspase-3) HepG2 (AID 654);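 note: cells exposed to compound for 16 hours before reading; 0% = DMSO alone and 100% = caspase signal from 100 µM tamoxifen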
Procedure, shortened: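 HepG2 cells (1500/well) in complete medium were treated with compounds for 16 hr at 37 °C. Caspase-3/7 activity was then read as luminescence from peptide-aminoluciferin cleavage. AC50 came from Hill fits, normalized to DMSO and 100 uM tamoxifen.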

[13] = Cellular Toxicity (caspase-3) Jurkat (AID 655); settings: Jurkat caspase-3 activation, luminescence, DMSO = 0%, tamoxifen = 100%; at 92.2 µM (top of the series);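 note: cells exposed to compound for 16 h at 37 °C before reading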
Procedure, shortened: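 5000 Jurkat cells/well; compound 16 hr, 37 °C; Caspase-Glo 3/7 added, 20 min RT; luminescence read. Norm: DMSO = 0%, tamoxifen 100 uM = 100%. AC50, Hill model.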

[14] = Cellular Toxicity (caspase-3) HUV-EC-C (AID 656)
Procedure, shortened: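 qHTS; HUV-EC-C, 1000 cells/well; 5 hr settle, 16 hr cmpd, 37°C; Caspase-Glo 3/7, 20 min RT; luminescence. Norm: DMSO = 0%, tamoxifen 100 uM = 100%. Hill-fit AC50.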

[15] = Cellular Toxicity (caspase-3) SHSY5Y (AID 657)
Procedure, shortened: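 qHTS, SH-SY5Y, 1500 cells/well, 5 h pre-incubation 37 °C; compound 16 h 37 °C; Caspase-Glo 3/7 1 h RT; luminescence. Norm.: DMSO = 0, 10 uM staurosporine = 100%. Hill fit → AC50.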

[16] = Cellular Toxicity (caspase-3) BJ (AID 658)
Procedure, shortened: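 BJ human foreskin fibroblasts, 1000 cells/well, treated 16 hours at 37 °C in complete medium; caspase 3/7 activity by Caspase-Glo luminescence after 1 hr at room temperature. Normalized to DMSO and 10 uM staurosporine; AC50 from Hill fits.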

[17] = Cellular Toxicity (caspase-3) MRC-5 (AID 659)
Procedure, shortened: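 MRC-5 human normal lung fibroblasts, 1500 cells/well, treated 16 h at 37 °C in complete medium. Caspase 3/7 measured by Caspase-Glo luminescence after 1 h at room temperature. Normalized to DMSO and 10 uM staurosporine; AC50 from Hill fit.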

[18] = Cellular Toxicity (caspase-3) SK-N-SH (AID 661)
Procedure, shortened: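 SK-N-SH human neuroblastoma cells (1500/well) were treated with compounds for 16 hr at 37 °C in complete medium; caspase 3/7 activity was read by Caspase-Glo luminescence. AC50 came from Hill fits of data normalized to DMSO and 10 uM staurosporine.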

[19] = Cellular Toxicity (caspase-3) H-4-II-E (AID 663);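 note: cells exposed to compound for 16 hr before readout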
Procedure, shortened: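 Rat hepatoma H-4-II-E cells (1500/well) plated 5 hr, then exposed to compound titrations for 16 hr at 37 °C. Caspase-Glo 3/7 luminescence read after 20 min at RT; data normalized to DMSO and 100 uM tamoxifen, AC50 from Hill fits.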

[20] = Cellular Toxicity (caspase-3) Hek293 (AID 664);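 note: cells exposed to compound for 16 h at 37 °C before readout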
Procedure, shortened: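 HEK293 cells were exposed to compounds in complete medium for 16 hr at 37 °C, then caspase-3/7 activity was read by Caspase-Glo 3/7 luminescence after 20 min at room temperature. Data normalized to DMSO and 100 uM tamoxifen; AC50 from Hill fits.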

[21] = Cellular Toxicity (caspase-3) N2a (AID 665); settings: N2a cells, luminescence, normalized: DMSO 0%, 10 µM staurosporine 100%; at 92.2 µM (top of the series);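 note: compound exposure lasted 16 h at 37 °C before readout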
Procedure, shortened: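 Mouse N2a neuroblastoma cells (1500/well) were treated with compounds for 16 h at 37 °C, then caspase-3/7 activity was read by Caspase-Glo luminescence after 1 h at room temperature. Data were normalized to DMSO and 10 uM staurosporine; AC50 from Hill fits.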

[22] = Cellular Toxicity (caspase-3) NIH 3T3 (AID 666);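 note: caspase signal read after 16 h compound exposure; 0% = DMSO basal and 100% = 100 µM tamoxifen stimulation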
Procedure, shortened: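 Mouse NIH 3T3 fibroblasts (1000 cells/well) were treated with compound for 16 hr at 37°C in complete medium; caspase-3/7 activity was read by Caspase-Glo luminescence. Normalized to DMSO and 100 uM tamoxifen; AC50 from Hill fits.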

NC(=S)Nc1ccccc1
inactive: Potency [1] > 92 µM | Potency [2] > 92 µM | Potency [3] > 92 µM | Potency [4] > 92 µM | activity change, negative = cytotoxicity [5] -0.295% and -0.273% | activity change, negative = cytotoxicity [6] -8.44% and 0.7% | Potency [7] | Potency [8] | Potency [9] | activity change, negative = cytotoxicity [10] -4.19% [at 91.7 µM] and 2.38% [at 91.7 µM] | outcome [11] | outcome [12] | caspase-3 activation [13] 1.95% and -1.01% | outcome [14] | outcome [15] | outcome [16] | outcome [17] | outcome [18] | outcome [19] | outcome [20] | caspase-3 activation [21] -3.2% and -1.82% | outcome [22]
